# Pf Dd2 inh: inhibitors of Plasmodium falciparum Dd2 growth; actives 4.3% (n = 120,000); P. falciparum Dd2 growth, SYBR Green, 72 h; AID 1347417; Potency, µM (highest dose often 28.9 µM), most hits filed as inhibitors; active means well fitted inhibition curve with a large enough effect; further: nearly all actives have a fitted effect of over 65% in size
#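 Infected erythrocytes (Dd2, 0.3% parasitemia, 2.5% hematocrit final) are added to compound in RPMI-1640/Albumax II medium, grown 72 h at 37C in low oxygen, then lysed with saponin/Triton-X containing SYBR Green and read by fluorescence.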
# A number is an active result; – = inactive. Many of the other results were omitted from the sample, so hits are more common in it than they were.
SMILES,Pf Dd2 inh
Cc1ccccc1-c1nccc2c(=O)cc(C3=CCOCC3)oc12,10µM
O=C(CN1C(=O)C2(SCC(=O)N2c2ccccc2)c2ccccc21)NCCc1ccccc1 (stereo not drawn),–
O=C1NCCOCCN(C(=O)c2nccc3ccccc23)[C@H]2CCC[C@@H]12,–
COc1ccc(-c2nc3c(c(SCC(=O)N(C)c4ccccc4)n2)Cc2cc(C)ccc2O3)cc1,–
O=C(Cc1cccn1-c1ccc(Cl)cc1)NC1CCCC1,–
CC(C)(C)CC(=O)NCC(c1ccc2c(c1)OCO2)N1CCN(c2ccccc2)CC1 (stereo not drawn),7.08µM
COc1ccc(-c2cc(C(F)(F)F)nc(SCCC(=O)Nc3ccccc3F)n2)cc1,–
Cc1cc(=O)oc2c3c(ccc12)OCN(Cc1ccc(Cl)cc1)C3,5.6µM
O=C1CCC2(CCN1)CCN(C(=O)C1CCC1)CC2,–
CCC1CCCCN1CCNC(=O)c1cc2c(s1)CN(C1CCCC1)C2 (stereo not drawn),6.31µM
COCCNc1ncc(-c2cccc(N[S+](C)(=O)[O-])c2)c2c1OCC2,–
O=C(CN1CCN(C2CCCC2)CC(O)C1)NCCc1ccccc1 (stereo not drawn),–
COc1ccc(-c2cnc3[nH]cc(CC(N)=O)c3c2)cc1OC,0.631µM
COc1ccc([C@H]2C[C@@H](O)[C@@H](O)[C@@H]2NCc2cnn(C)c2)cc1,–
CC1=C[C@@H](CNCc2ccncc2)[C@H](C(C)C)C[C@H]1Cc1nnc(C)o1,–
O=C(O)c1cc(-c2ccccc2CO)cc(S(=O)(=O)N2CCCCCC2)c1,–
Cc1cccc(C)c1OCc1nc2c3c(-c4ccccc4)c(-c4ccccc4)oc3ncn2n1,–
Cn1nccc1CN1CCn2c(nnc2-c2ccccc2)C1,–
CCCNC(=O)c1nnn2cc(C)[nH]c(=O)c12,–
O=c1c2nc(OCc3ccc4c(c3)OCO4)ccc2ncn1-c1ccccc1,–
Cn1nnnc1C1CCCN(C(=O)c2ccc(F)cc2)C1 (stereo not drawn),–
CNc1cc(C2CC(NS(=O)(=O)c3cc(C)sc3C)C2)nc(N)n1 (stereo not drawn),8.9µM
OC1(CN2CCCCC2)CCN(Cc2cccc(F)c2F)C1 (stereo not drawn),–
COc1cccc(Nc2csc(CN3CCCC(C)(NC(C)=O)C3)c2)c1 (stereo not drawn),7.9µM
COc1ccc(NC(=O)N2CCc3c([nH]c4ccc(OC)cc34)C2c2ccc(OC)cc2)cc1 (stereo not drawn),4.47µM
SMILES,Pf Dd2 inh
CCCN(C(=O)c1nn(-c2ccc(OC)c(Cl)c2)c(=O)c2c1c1ccccc1n2C)c1ccccc1F,–
O=C(CCC[C@H]1NC[C@@H]2C[C@H]1CN(Cc1ccccc1)C2)NCCN1CCCCC1,–
Cc1cccc(NC(=O)N2CC(C(=O)N(C)C)C3(CCOCC3)C2)c1 (stereo not drawn),–
COc1ccc(-c2n[nH]c3c2CC(=O)N(CC2CC2)C3)cc1OC,–
CC(=O)N1CC2(CCCCN2Cc2ccc(Cl)cc2)Cc2ccccc21 (stereo not drawn),–
COc1ccc([C@@H](NC(=O)c2ccc3cccc(F)c3n2)C2CC(O)C2)cn1 (stereo partly drawn),–
Cc1ccc(N2CCC(NC(=O)c3cc(F)cc(F)c3)C2=O)cc1 (stereo not drawn),–
CCCC(=O)NCC(c1ccc2c(c1)OCO2)N1CCN(c2ccc(F)cc2)CC1 (stereo not drawn),–
COCC(=O)N[C@H]1C[C@@H](Cc2cc(-c3ccccc3)on2)C1(C)C,7.94µM
O=C(NCCc1ccccn1)c1ccc(-c2nnc3ccc(NC(=O)C4CCC4)cn23)cc1,0.56µM
Cc1noc(-c2cccn3c(CNC(=O)c4ccc5ccccc5n4)nnc23)n1,–
O=C(Nc1ccc(C(F)(F)F)cc1)N1CCC2(CC1)C(=O)NCN2Cc1ccc(Cl)cc1,–
COc1cccc(-c2nc3c(c(SCC(=O)Nc4cc(C)ccc4C)n2)Cc2c(CO)cnc(C)c2O3)c1,–
CNC(=O)c1ccc(CNc2cc(C3CC(O)C3)nc(N)n2)o1 (stereo not drawn),–
CCn1cnnc1CC1CCCN(C(=O)Nc2ccc(C(=O)OC)cc2)C1 (stereo not drawn),–
O=[S+]([O-])(c1ccccc1)N1CC(Oc2ccc3c(c2)OCO3)C1,–
Cc1ccccc1C(=O)N1CCC(c2nn(C)c(=O)[nH]2)CC1,–
COC(=O)[C@@H]1Cc2c([nH]c3ccccc23)[C@H]2C[C@@H](NCCN3CCOCC3)C[C@@H](c3ccc(F)cc3)N21,–
CCCNC(=O)N1CC(Oc2cccc(-c3nc(-c4ccccc4)no3)c2)C1,2µM
O=c1c2sc3ccccc3c2n(Cc2cccc(Cl)c2)c(=O)n1Cc1ccc(F)cc1,–
O=C1[C@@H]2C[C@@H](CN2C2CCOCC2)Oc2ccccc2N1Cc1ccccc1,–
CCOc1ccccc1CNC(=O)[C@H]1CN(C(C)C)C[C@H]1C(=O)O,–
